For part of these data: Results with a measured potency or affinity are listed apart.
Legend:
Set-up in all cases: scale not given: direction of the effect not stated beside the values
[1] = molecular target: Protein translocase subunit SecA (Escherichia coli (strain K12)) (UniProt P10408); experiment: Assay to Identify E. coli SecA ATPase Inhibitors; type: functional; details: 30 µM
[2] = molecular target: T1, Ubiquitin-activating enzyme e1, putative (Leishmania donovani (strain BPK282A1)) (UniProt E9BSI1); experiment: Leishmania donovani Ubiquitin Activating Enzyme (LdE1); type: functional; details: 30 µM
T1 sequence (whole entry): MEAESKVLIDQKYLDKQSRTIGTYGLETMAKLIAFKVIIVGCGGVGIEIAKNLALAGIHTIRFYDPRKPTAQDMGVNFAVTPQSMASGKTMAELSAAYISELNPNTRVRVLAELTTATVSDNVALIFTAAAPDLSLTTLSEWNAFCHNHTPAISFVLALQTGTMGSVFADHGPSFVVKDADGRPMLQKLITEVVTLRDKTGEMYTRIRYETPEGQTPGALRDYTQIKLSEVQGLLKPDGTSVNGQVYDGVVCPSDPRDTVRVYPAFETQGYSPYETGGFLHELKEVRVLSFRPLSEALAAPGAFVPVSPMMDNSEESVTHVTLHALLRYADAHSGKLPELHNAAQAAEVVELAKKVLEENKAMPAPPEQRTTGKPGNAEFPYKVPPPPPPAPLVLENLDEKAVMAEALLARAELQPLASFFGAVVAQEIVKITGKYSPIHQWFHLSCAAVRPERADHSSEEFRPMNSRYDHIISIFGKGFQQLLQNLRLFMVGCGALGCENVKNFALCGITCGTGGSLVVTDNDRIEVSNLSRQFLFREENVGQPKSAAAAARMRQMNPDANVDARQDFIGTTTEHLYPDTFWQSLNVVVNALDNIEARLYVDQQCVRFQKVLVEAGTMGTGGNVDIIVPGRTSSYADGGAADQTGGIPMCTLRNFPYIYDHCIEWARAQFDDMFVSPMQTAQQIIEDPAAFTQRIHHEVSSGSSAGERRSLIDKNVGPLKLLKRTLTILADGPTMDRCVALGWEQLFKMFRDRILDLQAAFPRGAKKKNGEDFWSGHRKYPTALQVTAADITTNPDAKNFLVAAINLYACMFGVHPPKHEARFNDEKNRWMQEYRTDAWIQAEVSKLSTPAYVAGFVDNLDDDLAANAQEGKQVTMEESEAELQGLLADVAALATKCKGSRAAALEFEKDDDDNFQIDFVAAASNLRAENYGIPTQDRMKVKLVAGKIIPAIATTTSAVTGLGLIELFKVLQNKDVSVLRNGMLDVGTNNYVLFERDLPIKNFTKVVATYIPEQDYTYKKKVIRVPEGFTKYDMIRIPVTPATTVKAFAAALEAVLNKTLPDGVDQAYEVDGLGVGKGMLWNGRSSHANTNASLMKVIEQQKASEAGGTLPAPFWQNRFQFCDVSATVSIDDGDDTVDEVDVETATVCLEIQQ

[3] = molecular target: Sialic acid-binding Ig-like lectin 9 (Homo sapiens) (UniProt Q9Y336); experiment: Hs-Siglec9 ALPHAscreen SOP 20170721; details: 10 µM
Sequence of Sialic acid-binding Ig-like lectin 9 (Homo sapiens) (Q9Y336 whole entry): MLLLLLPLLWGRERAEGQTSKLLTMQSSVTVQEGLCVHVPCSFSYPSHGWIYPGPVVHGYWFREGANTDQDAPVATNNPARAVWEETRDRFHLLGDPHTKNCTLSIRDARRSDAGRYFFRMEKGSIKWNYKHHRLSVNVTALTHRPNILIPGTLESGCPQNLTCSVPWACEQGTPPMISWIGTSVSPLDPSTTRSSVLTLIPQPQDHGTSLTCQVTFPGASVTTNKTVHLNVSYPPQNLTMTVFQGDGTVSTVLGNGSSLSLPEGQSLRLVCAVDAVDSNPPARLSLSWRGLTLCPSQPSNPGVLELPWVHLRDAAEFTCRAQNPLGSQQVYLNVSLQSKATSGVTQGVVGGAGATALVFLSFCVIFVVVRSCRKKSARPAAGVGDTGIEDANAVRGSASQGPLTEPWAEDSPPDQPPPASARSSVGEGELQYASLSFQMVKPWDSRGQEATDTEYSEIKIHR

Trypanosoma cruzi = experiment: Trypanosoma cruzi phosphomannomutase and mannose-1-phosphate guanylyltransferase assay; type: functional; details: 10 µM
[4] = molecular target: T2, Arginase-2, mitochondrial (Homo sapiens) (UniProt P78540); experiment: in vitro enzyme assay to detect the production of urea directly proportional to the activity of Arginase II; type: functional; details: 33.3 µM; note: in the data most compounds retested in dose-response had high values
T2 sequence (whole entry): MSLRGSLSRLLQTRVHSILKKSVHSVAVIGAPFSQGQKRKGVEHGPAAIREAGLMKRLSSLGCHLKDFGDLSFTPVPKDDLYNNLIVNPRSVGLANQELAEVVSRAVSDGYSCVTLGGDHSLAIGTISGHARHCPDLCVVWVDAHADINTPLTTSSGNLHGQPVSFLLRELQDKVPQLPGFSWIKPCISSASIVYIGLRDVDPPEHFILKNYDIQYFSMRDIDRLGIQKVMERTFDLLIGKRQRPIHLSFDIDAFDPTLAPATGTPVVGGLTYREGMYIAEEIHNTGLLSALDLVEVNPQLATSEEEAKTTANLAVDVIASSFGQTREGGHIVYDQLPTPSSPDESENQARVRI

[5] = molecular target: T3, Proteasome subunit beta (Trypanosoma cruzi) (UniProt O96673); experiment: Trypanosoma cruzi proteasome chymotrypsin-like activity (TcProtChymo) assay.; note: in the data most compounds retested in dose-response had high values; type: functional; details: 9.37 µM
T3 sequence (whole entry): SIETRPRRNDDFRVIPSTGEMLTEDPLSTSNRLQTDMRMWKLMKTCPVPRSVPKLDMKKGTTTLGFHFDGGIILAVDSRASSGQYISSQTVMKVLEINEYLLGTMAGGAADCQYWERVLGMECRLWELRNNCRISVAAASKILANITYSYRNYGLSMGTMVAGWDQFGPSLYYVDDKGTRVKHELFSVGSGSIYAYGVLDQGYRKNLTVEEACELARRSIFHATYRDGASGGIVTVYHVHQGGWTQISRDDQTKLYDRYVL

Homo sapiens = species on record: Homo sapiens; experiment: To identify inhibition of the IFN signalling (Jak-Stat) pathway via expression of an eGFP reporter gene under the control of an IFN-stimulated response element (ISRE) containing MxA promoter.; type: functional; details: 30 µM
[6] = molecular target: T4, Tyrosyl-tRNA synthetase, putative (Trypanosoma cruzi (strain CL Brener)) (UniProt Q4DSP6); experiment: Trypanosoma cruzi tyrosyl tRNA synthetase (TcYRS) _High Tyrosine SOP; type: functional; details: 30 µM; note: in the data most compounds retested in dose-response had high values
T4 sequence (whole entry): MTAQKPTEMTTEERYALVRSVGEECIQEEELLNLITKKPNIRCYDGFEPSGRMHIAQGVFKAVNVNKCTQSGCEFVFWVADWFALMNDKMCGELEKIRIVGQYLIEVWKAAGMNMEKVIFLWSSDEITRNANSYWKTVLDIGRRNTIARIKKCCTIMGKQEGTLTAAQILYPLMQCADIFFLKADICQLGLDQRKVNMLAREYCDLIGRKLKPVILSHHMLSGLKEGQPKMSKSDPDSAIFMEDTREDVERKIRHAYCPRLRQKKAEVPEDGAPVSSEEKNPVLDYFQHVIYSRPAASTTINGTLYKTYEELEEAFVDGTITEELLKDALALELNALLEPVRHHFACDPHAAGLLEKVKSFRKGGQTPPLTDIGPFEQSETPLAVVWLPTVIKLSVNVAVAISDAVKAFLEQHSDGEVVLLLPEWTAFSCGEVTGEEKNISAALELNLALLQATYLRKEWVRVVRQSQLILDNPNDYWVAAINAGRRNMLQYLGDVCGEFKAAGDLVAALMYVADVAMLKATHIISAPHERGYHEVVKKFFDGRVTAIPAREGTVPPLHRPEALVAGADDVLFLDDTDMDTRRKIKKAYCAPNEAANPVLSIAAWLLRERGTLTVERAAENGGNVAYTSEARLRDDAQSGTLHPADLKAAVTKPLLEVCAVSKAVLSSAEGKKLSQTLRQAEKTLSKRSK

[7] = molecular target: T4, Tyrosyl-tRNA synthetase, putative (Trypanosoma cruzi (strain CL Brener)); experiment: Trypanosoma cruzi tyrosyl tRNA synthetase (TcYRS) SOP; type: functional; details: 30 µM
[8] = molecular target: Chromo domain-containing protein 1 (Saccharomyces cerevisiae (strain ATCC 204508 / S288c) (Baker's yeast)) (UniProt P32657); experiment: ScCHD-1 Enzyme Inhibition Assay; type: functional; details: 30 µM; note: in the data most compounds retested in dose-response had high values
Sequence of Chromo domain-containing protein 1 (Saccharomyces cerevisiae (strain ATCC 204508 / S288c) (Baker's yeast)) (P32657 whole entry, the tested form may be a part): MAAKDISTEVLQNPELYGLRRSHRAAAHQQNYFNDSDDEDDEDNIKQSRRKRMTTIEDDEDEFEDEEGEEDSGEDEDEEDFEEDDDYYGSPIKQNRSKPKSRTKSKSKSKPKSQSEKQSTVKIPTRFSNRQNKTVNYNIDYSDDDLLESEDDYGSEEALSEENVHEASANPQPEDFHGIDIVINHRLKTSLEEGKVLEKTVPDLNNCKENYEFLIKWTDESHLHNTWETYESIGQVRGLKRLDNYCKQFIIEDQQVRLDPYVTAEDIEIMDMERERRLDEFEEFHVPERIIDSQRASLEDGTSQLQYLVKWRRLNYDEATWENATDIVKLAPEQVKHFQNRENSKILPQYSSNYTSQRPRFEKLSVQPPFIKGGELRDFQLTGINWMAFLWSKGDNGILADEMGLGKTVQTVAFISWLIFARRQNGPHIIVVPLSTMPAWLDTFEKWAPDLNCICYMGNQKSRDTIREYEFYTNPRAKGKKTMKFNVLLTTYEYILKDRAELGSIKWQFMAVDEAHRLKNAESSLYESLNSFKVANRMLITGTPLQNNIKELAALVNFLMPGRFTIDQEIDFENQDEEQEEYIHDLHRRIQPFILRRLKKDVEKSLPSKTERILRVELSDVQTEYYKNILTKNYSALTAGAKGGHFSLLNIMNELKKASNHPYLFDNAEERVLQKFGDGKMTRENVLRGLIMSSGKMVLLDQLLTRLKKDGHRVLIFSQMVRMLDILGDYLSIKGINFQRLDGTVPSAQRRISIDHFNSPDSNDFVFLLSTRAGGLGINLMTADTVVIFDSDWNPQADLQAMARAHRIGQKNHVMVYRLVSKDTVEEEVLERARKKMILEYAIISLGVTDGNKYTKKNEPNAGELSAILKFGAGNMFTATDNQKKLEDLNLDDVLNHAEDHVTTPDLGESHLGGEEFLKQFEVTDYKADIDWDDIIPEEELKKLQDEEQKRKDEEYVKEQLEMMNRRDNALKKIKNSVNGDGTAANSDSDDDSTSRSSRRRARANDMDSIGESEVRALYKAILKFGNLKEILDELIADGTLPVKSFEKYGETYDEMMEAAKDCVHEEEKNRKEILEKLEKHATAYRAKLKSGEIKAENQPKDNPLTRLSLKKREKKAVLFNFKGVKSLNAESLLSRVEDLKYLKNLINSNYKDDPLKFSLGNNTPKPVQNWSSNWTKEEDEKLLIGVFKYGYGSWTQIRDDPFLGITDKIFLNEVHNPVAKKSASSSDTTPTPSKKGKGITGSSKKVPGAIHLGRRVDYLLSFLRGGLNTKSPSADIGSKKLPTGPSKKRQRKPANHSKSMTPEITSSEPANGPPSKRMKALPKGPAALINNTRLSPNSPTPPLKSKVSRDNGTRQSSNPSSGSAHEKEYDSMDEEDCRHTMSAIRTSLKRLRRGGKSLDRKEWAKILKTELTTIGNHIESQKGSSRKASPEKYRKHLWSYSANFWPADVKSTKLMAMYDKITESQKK

Sequence of Protein translocase subunit SecA (Escherichia coli (strain K12)) (P10408 whole entry): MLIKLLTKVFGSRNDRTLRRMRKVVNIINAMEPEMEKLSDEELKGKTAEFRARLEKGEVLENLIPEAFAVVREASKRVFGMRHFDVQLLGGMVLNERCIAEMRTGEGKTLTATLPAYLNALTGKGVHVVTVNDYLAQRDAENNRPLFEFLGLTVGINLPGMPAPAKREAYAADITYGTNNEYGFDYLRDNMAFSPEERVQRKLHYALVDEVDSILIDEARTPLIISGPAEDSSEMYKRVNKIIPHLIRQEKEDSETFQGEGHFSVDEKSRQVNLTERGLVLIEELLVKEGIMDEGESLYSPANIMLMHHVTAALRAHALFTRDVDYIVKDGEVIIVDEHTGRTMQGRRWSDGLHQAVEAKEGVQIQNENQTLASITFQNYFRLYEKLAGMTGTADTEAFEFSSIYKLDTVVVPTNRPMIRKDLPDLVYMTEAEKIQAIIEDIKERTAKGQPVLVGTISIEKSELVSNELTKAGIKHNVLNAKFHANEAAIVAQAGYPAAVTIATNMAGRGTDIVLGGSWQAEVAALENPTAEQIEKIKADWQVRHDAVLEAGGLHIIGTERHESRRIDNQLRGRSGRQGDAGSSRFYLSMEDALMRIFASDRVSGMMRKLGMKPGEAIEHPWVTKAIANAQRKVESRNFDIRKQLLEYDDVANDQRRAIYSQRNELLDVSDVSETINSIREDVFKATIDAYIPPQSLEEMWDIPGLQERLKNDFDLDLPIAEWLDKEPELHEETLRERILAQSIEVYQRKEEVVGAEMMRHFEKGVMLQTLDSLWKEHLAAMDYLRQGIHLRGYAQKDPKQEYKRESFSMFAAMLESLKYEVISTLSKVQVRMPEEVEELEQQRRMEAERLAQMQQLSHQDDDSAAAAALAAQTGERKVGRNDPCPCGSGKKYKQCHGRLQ

Compound	Percent Effect [1] [%]	Percent Effect [2] [%]	Percent Effect [3] [%]	Percent Effect (Trypanosoma cruzi) [%]	Percent Effect [4] [%]	Percent Effect [5] [%]	Percent Effect (Homo sapiens) [%]	Percent Effect [6] [%]	Percent Effect [7] [%]	Percent Effect [8] [%]
Cc1ccc(C(CNC(=O)NCc2cc[nH]n2)N2CCOCC2)o1 (stereo not given)	-3.05	12.8	-4.81	-4.04	0.82	14.1	24.3	2.39	10.8	-3.31
COC(=O)COc1nc(CC(C)C)c2c(c1C#N)CCCC2	-4.25	2.7	-5.64	-7.86	-5.94	10.6	38.2	-2.66	4.88	-4.12
Cc1ccc(N2CCC3(CCN(C(N)=O)CC3)CC2)nn1	-4.59	1.3	-5.12	-8.47	3.64	13.5	5.72	1.58	0	-0.155
c1cc(CN2Cc3nnn(CC4CC4)c3C(COCC3CC3)C2)co1 (stereo not given)	-5.88	3.9	10.3	9.83	-8.1	9.62	-0.188	3.68	12.8	2.41
O=C(c1ccco1)N1CCC2(CC1)C(=O)NCCN2CC1CC1	-7.74	1.3	-3.06	-8.08	-4.05	15.1	8.56	1.58	-2.56	-1.19
CC(Nc1cccc(CN2CCOC2=O)c1)C(=O)Nc1ccccc1F (stereo not given)	-0.263	7.69	0.909	-1.41	4.51	3.5	29.9	2.39	8.43	-5.9
Cc1ccc(F)cc1C(=O)N1C[C@@H](CN2CCOCC2)[C@@H](CO)C1	-9.2	8.11	5.12	2.23	4.54	9.76	2.21	5.85	9.76	-3.39
CCc1nccn1C1CCCN(C(=O)c2csc(NC(C)=O)n2)C1 (stereo not given)	-3.11	15.6	14.2	-2.98	0.205	8.95	-1.12	4.9	11.8	-7.02
CNC(=O)CN1CCCC12CCN(C(=O)c1ccsc1)CC2	-4.84	27.3	3.61	3.94	-1.83	5.06	1.81	6.76	-92.5	-11.2
CN1CCN(c2ncnc3c2c(C(=O)NC2CC2)c2ccccn23)CC1	-0.824	-6.49	1.78	-5.16	3.24	-2.56	0.0174	-1.58	0	-13.6
CCc1noc(C(C)N2CCN(Cc3nnc(C4CC4)o3)CC2)n1 (stereo not given)	-3.4	2.67	-2.35	0.402	-1.77	-3.31	-5.04	0.526	0	-5.5
O=C1NC2(CCN(Cc3nccs3)CC2)CC1c1ccncc1 (stereo not given)	-7.46	9.09	9.45	6.13	-6.07	6.8	-18.5	3.68	10.3	0.471
